Cruzain Triton – qHTS Assay for Promiscuous and Specific Inhibitors of Cruzain (with detergent); Cruzipain (Trypanosoma cruzi), P25779; purified cruzain, Z-FR-AMC fluorescence, 0.01% Triton; Potency, µM, for inactives: max response, negative = inhibition, hits mostly inhibitors; 200,000 tested, 0.43% active; AID 1478, 2009;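 also: plate controls were neutral wells for no effect and buffer without enzyme for full effect; nearly all actives have a fitted effect of over 40% in size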
Target sequence (P25779 123-467 limits assumed): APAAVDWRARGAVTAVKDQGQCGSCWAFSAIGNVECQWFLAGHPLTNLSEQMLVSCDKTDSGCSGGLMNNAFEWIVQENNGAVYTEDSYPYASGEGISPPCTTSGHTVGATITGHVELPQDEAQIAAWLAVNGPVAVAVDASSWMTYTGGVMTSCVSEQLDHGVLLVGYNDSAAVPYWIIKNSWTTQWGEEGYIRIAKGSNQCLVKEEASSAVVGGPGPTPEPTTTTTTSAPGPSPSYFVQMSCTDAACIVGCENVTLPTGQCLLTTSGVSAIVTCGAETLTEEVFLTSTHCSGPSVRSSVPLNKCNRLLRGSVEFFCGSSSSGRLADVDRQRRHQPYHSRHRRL
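Cruzain (1.5 nM) preincubated 15 min at RT with compound in 100 mM sodium acetate pH 5.5, 5 mM DTT, 0.01% Triton X-100. Reaction started with 2 uM Z-FR-AMC; AMC fluorescence (ex 360/em 450 nm) change over 60 s gave rate.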
Cruzain inh noDet – qHTS Assay for Promiscuous and Specific Inhibitors of Cruzain (without detergent); 200,000 tested, 2.3% active; purified cruzain, Z-FR-AMC fluorescence, no detergent; Potency, µM, without a hit: max response, negative = inhibition, usual class: inhibitors; Cruzipain (Trypanosoma cruzi), P25779;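 also: plate controls were enzyme without inhibitor for no effect and buffer without enzyme for full effect; nearly all actives have a fitted effect of over 40% in size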
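Purified cruzain at 1.5 nM, pre-incubated 15 min with compound at room temperature in 100 mM sodium acetate pH 5.5, 5 mM DTT, 0.00005% Triton X-100. Reaction started with 2 uM Z-FR-AMC; AMC fluorescence increase over 60 s gives rate.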
The depositor's hits bear a star; ? = inconclusive. In the library only some 2.4% were active in any assay of this set; here they are far more common. Calls follow the shape of the dose curve; as a rule, active = well fitted curve in the direction sought with a large enough effect; inconclusive = small, poorly fitted or top-dose-only effect, or another doubt; inactive = no such curve, though single readings can be large; an effect the other way counts as inactive or inconclusive. Potency is read from the fitted curve at half-maximal effect.

SMILES	Cruzain Triton	Cruzain inh noDet
COc1ccc(NC(=O)C2(c3ccc(NC(=O)c4ccc(OC)cc4)cc3)CCCC2)cc1	-0.2%	7.94µM*
CCOc1ccc(-n2nc(CO)c(C(=O)NCc3cccc(OC)c3)n2)cc1	-3.2%	13.9%
CCOc1ccc(Nc2oc(-c3ccc(Cl)cc3)nc2C#N)cc1	1.7%	?
CCOC(=O)Nc1ccc2c(CN3CCN(S(=O)(=O)c4ccccc4)CC3)cc(=O)oc2c1	-0.6%	12.6µM*
N#Cc1cc(-c2ccccc2)nnc1Sc1ccc(F)cc1	-0.5%	4.3%
CC(=O)Nc1ccc(OC(=O)c2cc3cc(Br)ccc3oc2=O)cc1	-0.1%	0.4%
COc1cc2c(cc1NC(=O)COC(=O)[C@@H](NC(=O)c1ccccc1F)C(C)C)oc1ccccc12	-10.4%	?
COc1cc(C(=O)Nc2nonc2-c2ccc(C)c(C)c2)cc(OC)c1OC	-4.3%	-7.5%
COc1ccc(/C=N/NC(=S)Nc2ccccc2)cc1COc1ccc(F)cc1F	-5.0%	7.94µM*
O=C(CSc1ccccc1)Nc1ccc(-c2nc3ccccc3[nH]2)cc1	-16.0%	?
Cc1cc(O)c(C(c2ccccc2)N2CCN(c3ccc(F)cc3)CC2)c(=O)n1Cc1ccco1 (stereo not drawn)	1.1%	?
Cc1cc(C)nc(Nc2ccc(N3CCCC3)cc2)n1	-3.6%	31.6µM*
O=C(NNC(=O)c1cc(-c2ccccc2)nc2ccccc12)Nc1cccc(Cl)c1	-0.3%	20µM*
Cc1c(C2=CCN(S(=O)(=O)c3ccc(Br)cc3)CC2)c2ccccc2n1C	-2.4%	10µM*
O=C(c1ccc2c(c1)N(Cc1cccc(Cl)c1)C(=O)c1ccccc1S2(=O)=O)N1CCN(c2cccc(C(F)(F)F)c2)CC1	-1.8%	5.01µM*
Cc1ccccc1CSc1nc2c([nH]c3ccccc32)c(=O)n1-c1ccccc1	1.2%	-13.2%
CCc1nnc(NC(=O)c2ccc(S(=O)(=O)N3CCCCCC3)cc2)s1	4.1%	12.6µM*
O=C(Nc1ccc([N+](=O)[O-])cc1)C1CC1(c1ccccc1)c1ccccc1 (stereo not drawn)	-8.6%	5.0%
COc1ccc(CNC(=O)c2cc(-c3ccc(C)c(C)c3)n[nH]2)cc1	-7.6%	8.6%
CCCCc1ccc(NC(=O)COc2cccc3c(=O)n(C)ccc23)cc1	-2.0%	20µM*
COc1ccc(C(=O)c2c(N)c(-c3nc(-c4ccc(OC)cc4)cs3)c3ccccn23)cc1	-2.4%	?
COc1ccccc1-c1nnc(NC(C)=O)s1	0.6%	3.5%
O=C(N/N=C/c1ccc(OC(=O)c2cccs2)cc1)c1cccc(F)c1	-22.1%	20µM*
CC(=O)c1cccc(NC(=O)c2cc(-c3ccc4c(c3)OCCO4)on2)c1	0.2%	-1.5%
CC1(C)c2ssc(=S)c2-c2ccccc2N1C(=O)c1ccco1	-4.2%	?
SMILES	Cruzain Triton	Cruzain inh noDet
CN(C)c1ccc(C(CNC(=O)c2ccccc2Br)c2c[nH]c3ccccc23)cc1 (stereo not drawn)	-3.2%	25.1µM*
COc1ccc(-c2nc(C(=O)Nc3cccc(C(C)=O)c3)nn2-c2ccc(Cl)cc2)cc1	-3.5%	-19.9%
Cc1ccccc1CCNC(=O)c1cc2cc(S(=O)(=O)N3CCCCC3)ccc2n1C	-0.1%	-8.8%
Cc1cccc(-n2ccnc2SCC(=O)Nc2nnc(C)s2)c1	4.7%	3.5%
Cc1ccc(-c2nnn(CC(=O)NCCC3=CCCCC3)n2)cc1	8.5%	?
Cc1cccc(NC(=O)CN2C(=O)C(c3ccccc3)=NC23CCC(C)CC3)c1 (stereo not drawn)	-8.4%	?
COc1ccc(-c2nn(-c3ccccc3)cc2C(=O)OCC(=O)c2ccc(C)c([N+](=O)[O-])c2)cc1	2.4%	25.1µM*
COc1cc2c(cc1NC(=O)CN1CCN(S(=O)(=O)c3ccccc3F)CC1)oc1ccccc12	1.3%	25.1µM*
CCc1ccccc1NC(=O)c1cc(S(=O)(=O)N2CCc3ccccc32)ccc1F	0.6%	-5.9%
COc1ccccc1Cc1nc2ccccc2nc1SCC(=O)Nc1ccccc1C(F)(F)F	0.9%	-1.9%
CCOc1ccccc1NC(=O)c1nc[nH]c1C(=O)Nc1ccccc1OCC	3.1%	-5.4%
Cc1ccc(C(=O)NC(=S)Nc2ccccc2N2CCCC2)cc1[N+](=O)[O-]	-8.6%	-21.4%
CC(=O)Oc1ccc(C(=O)[C@H]2[C@H]3C(=O)N(c4cccc5ccccc45)C(=O)[C@H]3[C@@H]3C=CC=NN32)cc1	-5.5%	23.0%
Cc1cccc(NC(=O)CN2C(=O)N/C(=C\c3ccc(N4CCOCC4)cc3)C2=O)c1	-4.0%	-20.9%
COc1ccccc1N1CCN(S(=O)(=O)CCNC(=O)Cc2ccc(Cl)cc2)CC1	-3.1%	?
Cc1nn(-c2ccccc2)c(N2CCCC2)c1/C=N/NC(=O)c1cccc(S(=O)(=O)Nc2ccc(Cl)cc2)c1	-6.4%	?
COc1ccc(OC)c(Nc2sc(C(=O)c3ccccc3)c(N)c2S(=O)(=O)c2ccccc2)c1	-1.6%	7.94µM*
Cc1cc(-c2nc3cccnc3s2)ccc1NS(=O)(=O)c1ccc2c(c1)OCCO2	-4.4%	?
CCCCC(=O)Nc1ccc(NC(=O)c2ccc([N+](=O)[O-])cc2)cc1OC	-1.3%	-2.7%
O=C(N/N=C/c1c(O)n(CCC2=CCCCC2)c(=O)[nH]c1=O)c1ccccc1	3.5%	25.1µM*

Screens (PubChem BioAssay)
